Source: PubChem BioAssay (NCI)
The panel holds about 83,000 compounds, 20% with a hit somewhere; the sample as a whole holds those more often.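 The test compound was applied at a single concentration to cells in 96-well plates for 48 hours, and percent growth was recorded.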 Values without a mark were called inactive. Activity calls are given as the source filed them. How the source made its calls: active means growth percent below 10; inactive means the rest.

Experiments:
Assay in all cases: NCI-60 one-dose screen, 48 h (100 = growth as untreated, 0 = no growth, -100 = all killed)
Details in all cases: 10 µM unless noted
[1] = test system: DU-145 prostate
[2] = test system: K-562 leukemia
[3] = test system: MALME-3M melanoma
[4] = test system: MDA-MB-231 breast
[5] = test system: RXF 393 renal
[6] = test system: SF-268 CNS
[7] = test system: SF-295 CNS
[8] = test system: SF-539 CNS
[9] = test system: UACC-257 melanoma
[10] = test system: M14 melanoma
[11] = test system: HCT-15 colon
[12] = test system: HT29 colon
[13] = test system: SNB-19 CNS
[14] = test system: U251 CNS
[15] = test system: PC-3 prostate
[16] = test system: SK-MEL-5 melanoma
[17] = test system: UACC-62 melanoma
[18] = test system: LOX IMVI melanoma
[19] = test system: SK-MEL-28 melanoma

| Compound | growth [1] | growth [2] | growth [3] | growth [4] | growth [5] | growth [6] | growth [7] | growth [8] | growth [9] | growth [10] | growth [11] | growth [12] | growth [13] | growth [14] | growth [15] | growth [16] | growth [17] | growth [18] | growth [19] |
| --- | --- | --- | --- | --- | --- | --- | --- | --- | --- | --- | --- | --- | --- | --- | --- | --- | --- | --- | --- |
| COc1ccc(-c2cn3c(ccc4ccccc43)n2)cc1 | 104% | 94.7% | 106% | 83.3% | 121% | 101% | 89.9% | 90.5% | 118% | 112% | 92.4% | 108% | 99.3% | 105% | 89.2% | 78% | 85.3% | 95.1% | 117% |
| Nc1c(C(=O)Nc2ccccc2)sc2nc3c(cc12)CN(CCc1ccccc1)CC3 | 98.3% | 82.2% | 95.7% | 90.4% | 121% | 93.2% | 103% | 95.3% | 110% | 108% | 107% | 104% | 95.4% | 91.3% | 88.1% | 92.9% | 86.4% | 87.5% | 106% |
| O=[N+]([O-])c1cccc(-c2nc3sccn3c2-c2ccnc(NCCCNS(=O)(=O)c3ccc(F)cc3)n2)c1 | 10.6% | 7.51% (active) | -9.59% (active) | 44.9% | 53.4% | 9.32% (active) | 5.57% (active) | 26.5% | 0.0199% (active) | 0.021% (active) | -3.76% (active) | 18.4% | 29.3% | 26.8% | -3.27% (active) | -76.7% (active) | -45% (active) | -21.3% (active) | -1.76% (active) |
| CC(C)(C)n1cc(-c2ccnc(NCCCNS(=O)(=O)c3cccc4ccccc34)c2)c(-c2cccc(O)c2)n1 | 42.5% | -4% (active) | -19.2% (active) | 11.8% | 0.843% (active) | 37.5% | 8.6% (active) | 41.8% | -23.9% (active) | 2.67% (active) | -19.5% (active) | -20.2% (active) | 56% | 27% | 21.1% | -20% (active) | 51.2% | -45.1% (active) | -37.2% (active) |
| C=C1C(=O)O[C@H]2[C@H]1CC/C(Cn1cc(Cn3ccc4cc(Cl)ccc43)nn1)=C\CC[C@@]1(C)O[C@@H]21 | 4.94% (active) | -29.2% (active) | -67.1% (active) | -51.8% (active) | -72.2% (active) | 18.4% | 73.5% | -88.6% (active) | 28.8% | -4.18% (active) | -47.1% (active) | -43.3% (active) | 53.5% | 28.9% | 6.92% (active) | 46.9% | 5.99% (active) | -89.5% (active) | -13.3% (active) |
| COc1ccc(/C=C2\CN(C(=O)CCN3CCC(=NO)CC3)C/C(=C\c3ccc(OC)cc3)C2=O)cc1 | 22.6% | 4.21% (active) | -40.9% (active) | -57.9% (active) | -81.2% (active) | 13.3% | 8.38% (active) | -25.5% (active) | 22.9% | 7.58% (active) | -12.8% (active) | -48.2% (active) | 8.36% (active) | -46.2% (active) | 12.1% | -55.7% (active) | -70.2% (active) | -91.8% (active) | -30.5% (active) |
| CSc1nc2sc3c(c2c(=O)n1-c1ccc(C(C)C)cc1)CCC(=O)C3 | 40.5% | 2.37% (active) | 2.52% (active) | -17.1% (active) | -2.94% (active) | 18.9% | 4.21% (active) | -22.1% (active) | 84.7% | 10.1% | -15.9% (active) | 11.4% | 9.58% (active) | -80% (active) | -6.64% (active) | -79.9% (active) | -20.8% (active) | -39.6% (active) | 28.7% |
| CN1CCN(Cc2ccc(NC(=O)c3cncc(C#Cc4cnc(N)c5cccnc45)c3)cc2C(F)(F)F)CC1 | 24.6% | 1.39% (active) | -56.8% (active) | -20% (active) | -18.2% (active) | 26.3% | 12.7% | -28.3% (active) | 18.8% | -18.8% (active) | 22.9% | 7.8% (active) | 39.8% | 33.9% | 29.3% | -23.6% (active) | -47.6% (active) | -76.6% (active) | -2.55% (active) |
| O=C(O)c1cn(C2CC2)c2cc(N3CCN(Cc4nc5c(cnn5-c5ccc([N+](=O)[O-])cc5)c(=O)[nH]4)CC3)c(F)cc2c1=O | 110% | 92.6% | 98.1% | 92.4% | 107% | 96.4% | 105% | 97.8% | 106% | 102% | 102% | 102% | 106% | 106% | 93.9% | 99% | 86.6% | 101% | 106% |
| CC[C@]12C=CCN3CC[C@@]4(c5ccc(OC)cc5N(C)[C@H]4[C@@](O)(C(=O)OC)[C@@H]1OC(=O)CCC(=O)N[C@@H](Cc1c[nH]c4ccccc14)C(=O)OC)[C@@H]32 | 99.4% | 85.7% | 57.2% | 67.6% | 15.5% | 85.5% | 99.3% | 102% | 67% | 97.3% | 97.2% | 89.1% | 96.3% | 99.3% | 80.5% | 90.4% | 92% | 84.1% | 37.6% |
| Cc1ccc2cnc(N)c(C#Cc3cncc(C(=O)Nc4ccc(CN5CCN(C)CC5)c(C(F)(F)F)c4)c3)c2c1 | -95.8% (active) | -50.5% (active) | -83.4% (active) | -94.8% (active) | -93% (active) | -69% (active) | -87.2% (active) | -99.2% (active) | -64.7% (active) | -62.2% (active) | -91.9% (active) | -69.9% (active) | -99.1% (active) | -89.5% (active) | -71% (active) | -95.6% (active) | -85.5% (active) | -92.4% (active) | -90.8% (active) |
| CCCCCCNC(=O)Oc1ccc(/C(=C(\C)c2ccccc2)c2ccc(OCCN(CC)CC)cc2)cc1 | 87.7% | 2.08% (active) | 33% | 68.9% | 32.7% | 55.8% | 83.1% | 50% | -1.51% (active) | -40.1% (active) | 4.48% (active) | -16.1% (active) | 63.6% | 38.2% | 45.4% | 41.9% | 18.4% | 67.8% | 61.1% |
| Nc1c(C(=O)Nc2cccc3c2OCCO3)sc2nc3c(cc12)C(=O)CCC3 | 22.2% | 13.7% | 56.8% | 14.7% | -18.5% (active) | 60.7% | 21.9% | -26.3% (active) | 90.6% | 33.6% | 30.1% | 13.5% | 33.3% | 33% | 33.9% | 24% | 23.5% | 41.8% | 60% |
| Fc1ccc(Cc2ccc(F)cc2)cc1 | 113% | 96.7% | 106% | 107% | 118% | 101% | 113% | 102% | 108% | 106% | 116% | 111% | 102% | 98.5% | 102% | 101% | 101% | 97.9% | 105% |
| Cc1ccc(-c2nc(/C=N/Nc3cc(C)nc4ccc(Cl)cc34)c(C)o2)cc1 | 3.19% (active) | -10.9% (active) | -74.6% (active) | -83.9% (active) | -84.9% (active) | -52.7% (active) | 17.1% | -77.7% (active) | 107% | -14.2% (active) | -67.5% (active) | -77.9% (active) | -44.7% (active) | -94.8% (active) | 33.7% | 49.6% | 31.7% | -80.3% (active) | -68.8% (active) |
| O=C1/C(=C/c2ccc(F)cc2)CN(C(=O)CCN2CCC(=NO)CC2)C/C1=C\c1ccc(F)cc1 | -28% (active) | 5.22% (active) | -22.4% (active) | -55.6% (active) | -81% (active) | -23% (active) | -28.9% (active) | -63% (active) | -19.1% (active) | -10.6% (active) | -58% (active) | -76.2% (active) | -37.9% (active) | -65.1% (active) | -23.9% (active) | -89.6% (active) | -67.2% (active) | -89.6% (active) | -59.1% (active) |
